# Rows were chosen to be rich in hits. Some 2.8% of all compounds tested hit in one or more screens of this group.
# PglD DTNB = PglD (C. jejuni) enzyme inhibition | inhibition, % at 12.5 µM | purified PglD enzyme, DTNB colorimetric CoA detection | AID 602405 | 360,000 compounds, 0.098% hits; in the data active = inhibition above about 16%, passing the limit was not always enough
# dFosB activator = enhances mouse delta FosB homodimer DNA binding; P13346; purified delta FosB, TAMRA-CDK5 oligo fluorescence polarization; percent of positive-control signal above neutral wells; activation, % at 25 µM; 340,000 compounds, 0.99% hits;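 active = mean activation above about 17%, with every replicate also reaching it, limit read from the data, passing the limit was not always enough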
# FGF22 binding = FGF22 (human) thermal shift binding; Q9HCT0; recombinant FGF22 thermal shift, SYPRO orange fluorescence; percent of sucrose octasulfate shift, DMSO zero; activity (Tm shift, normalised), % at 9.99 µM; 340,000 compounds, 1.5% hits; AID 651658;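 active = mean Tm shift, scaled 0 neutral to 100 positive control, at about 1.3% or above, every replicate too, limit read from the data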
# Target sequence (Q9HCT0 whole entry, looked up): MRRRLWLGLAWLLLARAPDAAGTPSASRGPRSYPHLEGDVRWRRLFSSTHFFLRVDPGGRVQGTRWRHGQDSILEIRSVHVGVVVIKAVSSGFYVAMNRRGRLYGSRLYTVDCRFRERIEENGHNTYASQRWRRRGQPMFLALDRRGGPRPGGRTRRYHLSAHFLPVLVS
# SIRT5 block = blocks human SIRT5 desuccinylation of peptide; 330,000 compounds, 1.1% hits; Purified SirT5, succinyl-peptide AMC, trypsin-coupled fluorescence; inhibition, % at 15 µM; AID 652115; Q9NXA8; in the data active = inhibition above about 15%
# Target sequence (Q9NXA8 whole entry, looked up): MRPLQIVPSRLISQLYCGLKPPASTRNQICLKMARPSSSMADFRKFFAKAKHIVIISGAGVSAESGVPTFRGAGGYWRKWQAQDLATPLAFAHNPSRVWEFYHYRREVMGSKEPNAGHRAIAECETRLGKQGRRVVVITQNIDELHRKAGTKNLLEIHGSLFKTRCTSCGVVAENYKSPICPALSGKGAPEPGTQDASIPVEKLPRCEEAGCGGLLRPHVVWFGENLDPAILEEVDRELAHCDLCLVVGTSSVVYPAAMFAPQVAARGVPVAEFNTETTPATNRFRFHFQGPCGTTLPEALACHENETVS
# CDK5 p35 inh = inhibitors of human CDK5/p35 kinase | 330,000 compounds, 0.01% hits | Recombinant CDK5/p35, ADP-Glo luminescence, 60 min | inhibition, % at 10 µM;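 active = highest replicate inhibition of at least 50% and at least 75% of replicates reaching 50%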;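 note: plate controls were DMSO neutral control for no effect and GW8510 at 10 µM for full effect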
# PvdQ acylase = P. aeruginosa PvdQ acylase inhibition; purified PvdQ acylase, fluorescence plate reader; inhibition, % at 10 µM; 340,000 compounds, 0.063% hits; AID 488965; in the data active = inhibition above about 30%, passing the limit was not always enough;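 note: 0% = vehicle neutral wells and 100% = reference inhibitor wells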
# * = called active by the depositor; nt = no result shown; ! = not active in a repeat.
SMILES,PglD DTNB,dFosB activator,FGF22 binding,SIRT5 block,CDK5 p35 inh,PvdQ acylase
O=S1(=O)N[C@@H](Cc2ccccc2)COc2cccc(N3CCCC3)c21,nt,nt,0.0,23.2*,nt,nt
COc1ccc2[nH]c3c(=O)n(Cc4ccc(C(=O)N5CCC(C(N)=O)CC5)cc4)c(=S)[nH]c3c2c1,nt,-6.8,43.0*,-1.9,-1.1,-10.5
C[C@@H]1CN([C@H](C)CO)C(=O)Cc2cc(NC(=O)Cn3cnnn3)ccc2O[C@@H]1CN(C)Cc1ccc(Oc2ccccc2)cc1,1.9,nt,0.2,3.2,nt,nt
O=C(CN1CCN(Cc2ccc(Cl)cc2)C1=O)NCc1cccs1,-1.9,-1.0,43.9*,0.4,1.0,-4.1
CC1CCN(C(=O)COC(=O)CCC(=O)c2ccc(F)cc2)CC1,-0.1,nt,43.0*,nt,nt,nt
CO[C@H]1CN(C)C(=O)c2cc(NC(=O)NC3CCCCC3)ccc2OC[C@H](C)N(CCc2ccccc2)C[C@@H]1C,-0.6,nt,-0.4,24.8*,nt,nt
O=C(Cn1c(NCCO)nc2ccccc21)NCCc1ccccc1,2.2,2.6,nt,nt,1.1,-3.6
CCCNC(=O)N1CC2(C1)[C@H](c1ccccc1)[C@@H](CO)N2CC1CC1,nt,nt,nt,1.7,nt,nt
CCCNC(=O)CCn1c(-c2ccc(C)cc2)cc(C(=O)OCC)c1C,0.0,-10.0,nt,nt,nt,-5.7
O=C(/C=C/c1ccco1)Nc1ccc(C(=O)N2CCOCC2)cc1,2.2,-8.1,nt,nt,1.3,4.7
COC(=O)Cn1cnc2c(cnn2-c2ccccc2)c1=O,nt,-4.3,0.5,-1.4,1.2,10.2
C/C(=N\NC(=O)C1CC1(c1ccccc1)c1ccccc1)c1cccc([N+](=O)[O-])c1 (configuration not stated),1.9,-7.3,0.0,15.0*,0.8,8.6
O=c1cccc2n1Cc1cc3ccccc3nc1-2,1.4,-5.3,43.7*,-101.4,0.0,-23.0
COc1ccc(NC(=O)N(C)C[C@H]2Oc3cc(C#CCC(C)C)ccc3S(=O)(=O)N([C@@H](C)CO)C[C@@H]2C)cc1,-0.3,nt,-0.4,32.7*,nt,nt
C[C@@H]1CCCCO[C@@H](CN(C)S(=O)(=O)c2ccccc2)[C@H](C)CN([C@H](C)CO)C(=O)c2cc(NS(=O)(=O)c3ccc(Cl)cc3)ccc2O1,2.7,nt,-0.1,14.4,nt,nt
CO[C@H](CN(C)S(=O)(=O)c1ccc(Cl)cc1)[C@H](C)CN([C@H](C)CO)S(=O)(=O)c1cccc(Cl)c1,3.0,nt,0.4,nt,nt,nt
O=C(c1ccccc1Nc1ccc(SC(F)F)cc1)N1CCCCC1,-1.1,-3.9,nt,nt,0.7,3.2
O=C(Nc1cccnc1)c1cc(-c2ccc(Cl)c(Cl)c2)on1,-0.9,75.6*,0.2,0.7,-2.7,-6.9
Cc1ccc(C(=O)Nc2nc(=O)n(C(=O)CC(C)C)s2)cc1,nt,-4.2,0.1,0.1,-1.7,-14.9
Cc1cc(F)ccc1-c1cc(C(=O)NCC2CCCCC2)[nH]n1,5.3,nt,-0.1,0.9,nt,nt
CCCC#Cc1ccc2c(c1)O[C@@H](CN(C)C(=O)Nc1ccccc1F)[C@H](C)CN([C@H](C)CO)S2(=O)=O,4.4,nt,-0.4,20.4*,nt,nt
CC(=O)/C=C1/C(=O)Nc2ccccc21,nt,1.3,43.7*,-3.6,-3.9,2.2
CN1C(=O)c2cc(NC(=O)c3cscn3)ccc2OC[C@H]2O[C@@H](CC(=O)N3CCCCC3)CC[C@H]21,0.6,nt,-0.3,-1.4,nt,nt
CCCCN1C(=O)C(CC(=O)NCCCN(C)C)CC(C(=O)N(CC)CC)=C1C (configuration not stated),-1.7,nt,43.4*,nt,nt,nt
CC1(C)CC(=O)C=C(c2ccc(-c3ccc4[nH]ccc4c3)cc2)C1=O,-5.6,nt,0.3,-2.6,nt,nt
SMILES,PglD DTNB,dFosB activator,FGF22 binding,SIRT5 block,CDK5 p35 inh,PvdQ acylase
CN(C)CC(=O)Nc1ccc2c(c1)[C@@H]1C[C@@H](CC(=O)NCc3cccc(F)c3)O[C@@H](CO)[C@@H]1O2,-0.7,nt,-0.1,-1.3,nt,nt
CC1=C(C(=O)N(C(C)C)C(C)C)CC(CC(=O)NCc2ccco2)C(=O)N1Cc1ccccc1 (configuration not stated),-1.6,nt,0.0,-2.8,nt,nt
CCOC(=O)C(C)OC(=O)C1=C(C)NC(=O)NC1c1ccc2c(c1)OCO2 (configuration not stated),-0.5,-3.1,-0.2,20.2*,1.5,-12.1
COc1ccc(N2CCc3c(C)nc4c(OC)cc(OC)cc4c32)c(OC)c1,-4.1,1.9,nt,nt,0.5,-14.0
Cc1nc(Oc2ccccc2)c2ccccc2n1,nt,-10.6,nt,nt,0.8,-13.8
Cn1c(=S)[nH]c(=O)c2ncc(=O)[nH]c21,nt,6.6,43.5*,1.4,0.2,-0.9
Nc1nc(CSc2ccc(Cl)cc2)nc(N2CCCCC2)n1,nt,-10.2,0.1,18.0*,0.0,-15.4
Cc1noc(C)c1NC(=O)N(C)C[C@@H]1Oc2ccc(NS(=O)(=O)c3ccccc3)cc2CC(=O)N([C@@H](C)CO)C[C@@H]1C,1.6,nt,0.1,-3.3,nt,nt
CCCNC(=O)Nc1ccc2c(c1)C(=O)N(C)C[C@H](OC)[C@H](C)CN(Cc1ccc(-c3ccccn3)cc1)[C@H](C)CO2,-2.5,nt,0.5,15.1*,nt,nt
Cc1noc(C)c1NC(=O)N(C)C[C@H]1OCCCC[C@H](C)Oc2ccc(NC(=O)NC3CCCCC3)cc2C(=O)N([C@@H](C)CO)C[C@@H]1C,-4.7,nt,1.4*,-5.4,nt,nt
C/C(=N\OCc1ccc(C#N)cc1)c1ccc(S(=O)(=O)N(C)C)cc1,-2.7,-3.0,-0.2,-1.9,-1.8,-13.5
O=C(c1ccc(Cl)cc1)C1CCCN(C(=O)/C=C/c2ccccn2)C1 (configuration not stated),-4.9,-6.4,43.8*,3.8,0.1,-4.2
CC(=O)n1cc(/C=N/NC(=O)c2ccc(Cl)cc2)c2ccccc21,-0.9,6.1,-0.1,-3.0,-0.8,-9.3
O=C(NC1CCCC1)N1CC2(C1)[C@@H](c1ccccc1)[C@@H](CO)N2CC1CCCC1,nt,nt,nt,3.6,nt,nt
O=c1sc2ccccc2c(=O)n1Cc1ccccc1F,nt,-5.2,43.2*,-0.9,2.2,-7.0
CC(=O)NC(c1cccs1)c1cc(F)c2cccnc2c1O (configuration not stated),1.6,0.5,43.4*,-2.1,-0.1,-20.0
O=C(Nc1ccc2c(c1)OCO2)N[C@H]1CC[C@H](CCNC(=O)C2CC2)O[C@@H]1CO,1.2,nt,-0.3,31.3*,nt,nt
O=C(O)CCN1C(=O)/C(=C\c2cccc(OCC(=O)Nc3ccc(Cl)cc3)c2)SC1=S,-12.0,-16.8,0.0,1.5,-0.7,0.9

# High-throughput results deposited in PubChem BioAssay by Broad Institute.
